A selection: hits, their analogues and other compounds. The true share with any hit is near 6.2%.
ATXN viability: Viability Counterscreen for Primary qHTS for Inhibitors of ATXN expression. S2 cells (HEK-293 line with an ATXN2-luciferase reporter) viability, CellTiter-Fluor protease fluorescence, 24 h. Potency, µM (doses to about 56.7 µM), most hits filed as cytotoxic. 400,000 tested, 0.49% active. AID 651635, 2014; note: nearly all actives have a fitted effect of over 40% in size
KB-3-1 tox: qHTS assay for MDR1-selective chemotherapeutics: Primary screen using the parental adenocarcinoma cell KB-3-1. Potency, µM (top dose mostly 46.1 µM), hits mostly cytotoxic. 400,000 tested, 1.4% active. KB-3-1 viability, CellTiter-Glo ATP luminescence, 72 h; note: % is set by controls: 0 for no effect and ±100 for the full control effect; nearly all actives have a fitted effect of over 60% in size
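Parental KB-3-1 adenocarcinoma cells in phenol-red-free DMEM with 10% FBS were pin-treated with compounds at several concentrations, incubated 72 h at 37 °C, and viability read by CellTiter-Glo luminescence; concentration-effect curves were fitted after normalization.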
HT1080 IDH1KD tx: qHTS for induction of synthetic lethality in tumor cells producing 2HG: qHTS for the HT-1080-IDH1KD cell line | Potency, µM (titrated, usually from 46.1 µM), without a hit: at the highest dose activity, negative = toxicity, most hits filed as cytotoxic | 360,000 tested, 2% active | HT-1080 IDH1 knockdown viability, ATP luminescence, 48 h | AID 686971, 2013;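 note: 0% = DMSO wells and -100% = cell-free medium wells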
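Using the IDH1-knockdown HT-1080 line run in the same batch and compound series as the NT line, viability after 48 h at 37 °C was determined by CellTiter-Glo luminescence and expressed as % activity.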
ATXN2 expr inh: Primary qHTS for Inhibitors of ATXN expression; HEK-293 ATXN2-luciferase reporter, luminescence, 24 h; Potency, µM (series often up to 57 µM), inactives show at the highest dose activity change, negative = inhibition, most hits filed as inhibitors; 360,000 tested, 0.72% active; note: % is set by controls: 0 for no effect and ±100 for the full control effect; nearly all actives have a fitted effect of over 55% in size
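qHTS (up to 57 uM final) was run with 24 h compound exposure of reporter cells at 37 °C. Each well was multiplexed: SteadyGlo luminescence measured ATXN2-luciferase expression after a fluorogenic Gly-Phe-AFC viability readout (25 uM final).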
HT1080-NT tox: qHTS for induction of synthetic lethality in tumor cells producing 2HG: qHTS for the HT-1080-NT fibrosarcoma cell line; HT-1080-NT fibrosarcoma viability, CellTiter-Glo ATP luminescence, 48 h; Potency, µM (highest dose often 46.1 µM), for inactives: at the highest dose activity, negative = less viability, actives largely listed as cytotoxic; 360,000 tested, 1.6% active;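 note: NT is the 2HG producing partner of a matched IDH1 knockdown line; 0% = DMSO-treated cells and -100% = media-only wells without cells; nearly all actives have a fitted effect of over 55% in size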
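HT-1080-NT; 750 cells/well; 5% FBS RPMI; 48 h compound, 37 degrees C; CellTiter-Glo luminescence; curve fitting and curve-class assignment.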
KB-V1 cytotox: qHTS assay for MDR1-selective chemotherapeutics: Primary screen using the drug-selected MDR subline cells KB-V1; KB-V1 MDR cells viability, CellTiter-Glo, 72 h; Potency, µM (highest dose often 46.1 µM), hits mostly cytotoxic; 400,000 tested, 3.4% active; note: % is set by controls: 0 for no effect and ±100 for the full control effect; nearly all actives have a fitted effect of over 60% in size
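In this primary screen, KB-V1 cells overexpressing P-gp are incubated with library compounds (lowest to highest concentration) for 72 h at 37 degrees C before a luminescent ATP viability read.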
The depositor's hits bear a star; i = inactive; ? = inconclusive; / = no result shown. Calls come from the whole dose curve; as a rule, active = well fitted curve in the direction sought with a large enough effect; inconclusive = small, poorly fitted or top-dose-only effect, or another doubt; inactive = no such curve, though single readings can be large; an effect the other way counts as inactive or inconclusive. Potency is the fitted concentration of half-maximal effect.

SMILES	ATXN viability	KB-3-1 tox	HT1080 IDH1KD tx	ATXN2 expr inh	HT1080-NT tox	KB-V1 cytotox
COc1cc(NS(=O)(=O)c2ccc(C)c(C)c2)c(OC)cc1Cl	i	?	-16.6%	-2.1%	-11.3%	18.4µM*
COc1cc(NC(=O)c2ccnc(N)c2)cc(C(=O)Nc2cccc(C(F)(F)F)c2)c1	i	i	14.6%	-10.5%	?	?
COc1ccc(CNc2nn3c(-c4cccc(C(=O)N(C)C)c4)cnc3s2)cc1	?	i	1.9%	-13.6%	13.2%	i
Cc1nc(-c2ccc(S(=O)(=O)Nc3ccc(C)c(N(C)C)c3)cc2)co1	i	18.4µM*	/	-10.0%	/	?
COc1ccc2cnnc(SCC(=O)Nc3ccccc3)c2c1OC	i	i	-0.1%	3.9%	-0.5%	2.91µM*
CNC1CCC(N(Cc2cccc(-c3ccncc3)c2)C(=O)c2sc3ccccc3c2Cl)CC1 (centres undefined)	/	/	/	24.3µM*	/	/
Nc1nc2ccccc2n1C(=O)CCc1ccccc1	i	18.4µM*	-19.5%	0.6%	?	i
O=C(CCc1ccccc1)Nc1cc2c(cc1Cl)OCCO2	i	i	10.6%	67.9%	2.3%	20.6µM*
CN=C1SC(CC(=O)Nc2cccc(C(F)(F)F)c2)C(=O)N1C (centres undefined)	i	i	-14.8%	-27.8%	-11.9%	14.6µM*
N=c1n(CCN2CCOCC2)c2ccccc2n1CC(O)COc1ccccc1 (centres undefined)	i	i	-8.0%	-5.5%	-1.5%	i
Cc1ccc(OCCn2cc(C(=S)N3CCCC3)c3ccccc32)cc1C	?	5.8µM*	7.31µM*	-14.8%	?	5.17µM*
COc1ccc(Cn2c(=O)c3cccnc3n(CC(=O)Nc3c(C)cc(C)cc3C)c2=O)cc1	i	i	/	1.0%	/	i
CCOC(=O)N1CCN(C(=O)/C(=C/c2ccc(OC)c(OC)c2)NC(=O)c2ccccc2)CC1	i	i	6.0%	-1.7%	9.5%	i
CCOC(=O)c1ccc(NC(=O)c2ccccc2[N+](=O)[O-])cc1	i	i	-7.9%	47.5%	-1.0%	i
O=C(NCCN1CCCCC1)c1ccc(Cn2c(SCc3ccccc3)nc3cccnc32)cc1	?	i	/	3.7%	/	i
CCOc1ccccc1NC(=O)C(OC(=O)c1cnccn1)c1ccccc1 (centres undefined)	i	i	2.3%	-3.6%	10.0%	18.4µM*
COCCN(Cc1cc2cc3c(cc2nc1Cl)OCO3)C(=O)Nc1ccc(OC)cc1	i	?	9.5%	/	7.7%	?
COC(=O)c1ccc(COc2ccccc2/C=N/NS(=O)(=O)c2ccc(C)cc2)cc1	i	i	?	14.5%	-29.6%	18.4µM*
CCc1cc(-c2nnn(CCC3COCCO3)c2CC)ccc1-c1cn(CCc2c[nH]c3ccccc23)nn1 (centres undefined)	i	i	?	-66.8%	-35.3%	i
Cc1ccc(-n2c(CCC(=O)O)ccc2-c2cccs2)cc1Cl	i	i	/	3.5%	/	?
CCN(CC)S(=O)(=O)c1ccc(Oc2ccccc2OC)cc1	i	i	-20.9%	6.1%	-3.6%	i
CCN1/C(=C/c2ccc3cc(C)ccc3[n+]2C)Sc2ccc3sccc3c21	/	i	?	/	16.4µM*	i
COc1ccc(N=Nc2ccc(O)c3ncccc23)cc1	?	i	4.61µM*	/	?	i
CC(=O)SC[C@@H](C)C(=O)N1CCC[C@H]1C(=O)N[C@@H](Cc1ccccc1)C(=O)O	i	/	/	-29.7%	/	/
O=C(/C=C/c1ccc(F)cc1)c1ccc(N2CCOCC2)cc1	i	i	5.4%	15.7%	-1.6%	i
COCCn1c(C)cc(O)c(C(c2ccc(C)cc2)N2CCCCC2)c1=O (centres undefined)	/	i	/	/	/	i
CCN(CC(=O)Nc1c(C(=O)OC)[nH]c2ccc(C)cc12)c1ccc2c(c1)OCO2	?	i	0.3%	-19.5%	1.2%	7.31µM*
